The campaign covered roughly 48,000 compounds. About 13,000 (27%) showed an effect of 50% or more. This is one part of the list.

We go through 55 compounds from ChEMBL document CHEMBL3988442, “University of Dundee, Small-Polar-MMV Screening Library” (2021).

The test relates to Wolbachia pipientis. Put plainly: Anti-Wolbachia Cell-Based Screen. Type of test: functional. Further details: scale not given: in the data most compounds retested in dose-response had high values. To be noted: 5 µM.
For the compound `CN(Cc1ccccc1)C1(C(=O)NC(C)(C)CO)Cc2ccccc2C1`, the “Percent Effect” value was 8.937%.

Regarding `Cc1nc(CCCNC(=O)C2CC(=O)N(C3CC3)C2)sc1C` (stereo not given), the “Percent Effect” value is reported as 0.5008%.

With `Cc1nc(C)c(C(=O)N2CCc3nnc(C4CCCCN4C)n3CC2)o1` (stereo not given), the “Percent Effect” value is 112.5%.

For `CCNc1ncc(C(=O)N[C@H](C(N)=O)c2ccccc2)cn1`, the “Percent Effect” value is listed as 7.272%.

As for `Cc1sc2ncnc(N3CCCC3Cn3cccn3)c2c1C` (stereo not given), the “Percent Effect” value was determined as 126.3%.

In the case of `COC(=O)c1ccc(CNCc2cn(C)nc2C)cc1`, the “Percent Effect” value is given as 100.4%.

`O=C(c1cccc(F)c1)N1C[C@@H](CN2CCCCC2)[C@@H](CO)C1`: the “Percent Effect” value is 0.9976%.

For the compound `CN1CCCN(C[C@@H]2CN(C(=O)CCc3cn[nH]c3)C[C@@H]2CO)CC1`, the “Percent Effect” value is 1.74%.

Turning to `CCS(=O)(=O)c1ncc(CN(C)Cc2ccc(C)o2)n1CCOC`, the “Percent Effect” value worked out at -4.34%.

In the case of `Cc1nc(CN2CCCC(N(C)CCc3ccncc3)C2)no1` (stereo not given), the “Percent Effect” value was -4.077%.

Turning to `O=C(NCCc1c[nH]cn1)C1CCCN(C2CCOCC2)C1` (stereo not given), the “Percent Effect” value was found to be -7.633%.

With `CCOCCn1nnc(C2(NC(=O)c3ccccc3)CCCC2)n1`, the “Percent Effect” value is on record as -1.903%.

`CC(C)Cc1cc(C(=O)N2CCCN(c3ncccn3)CC2)[nH]n1`: the “Percent Effect” value is given as -10.26%.

As to `Cc1cnccc1CN1Cc2ccccc2O[C@]2(CC[C@H](CO)CC2)C1`, the “Percent Effect” value was 131.4%.

As for `CC(C)(CN)NS(=O)(=O)c1cccc(F)c1F.Cl`, the “Percent Effect” value is -6.445%.

As for `CCc1cnc(C)nc1NCc1cnc2c(c1)CCC2`, the “Percent Effect” value is reported as 83.93%.

Regarding `CC(C)c1noc([C@@H]2C[C@H](NS(=O)(=O)Cc3ccccc3)CN2C)n1`, the “Percent Effect” value is reported as -6.361%.

Turning to `CC(=O)NCCNC(=O)c1cnc2c(c1)nc(-c1ccccc1Cl)n2C`, the “Percent Effect” value is on record as -9.781%.

Regarding `Cn1nccc1CNC(=O)Nc1cc(C(F)(F)F)c[nH]c1=O`, the “Percent Effect” value is listed as -6.749%.

Take `CN(Cc1cnn(C)c1)C(=O)NC1CCS(=O)(=O)C1` (stereo not given): the “Percent Effect” value is listed as -13.78%.

Take `O=C(CCC(=O)N1CCOCC1)NCc1cccnc1-n1cccn1`: the “Percent Effect” value was 4.294%.

As to `Cc1csc(CNC(=O)NCCc2ccc3c(c2)OCCO3)n1`, the “Percent Effect” value is -0.3298%.

Turning to `CCOC(=O)C1(Cc2cccc(OC)c2)CCN(Cc2ncc[nH]2)CC1`, the “Percent Effect” value worked out at -0.1816%.

For the compound `CCOCc1nc(CSc2ccncc2)n(C2CCN(C)CC2)n1`, the “Percent Effect” value is listed as 13.12%.

As to `Cc1nc(Nc2ccccn2)cc(N2CCN(S(C)(=O)=O)CC2)n1`, the “Percent Effect” value came out at -12.78%.

Regarding `COc1cccc(OCCc2nc3c(cc2C(N)=O)CCC3)c1`, the “Percent Effect” value is 92.52%.

Turning to `Cc1cc(NC(=O)N(CCC#N)CCCN(C)C)ccc1F`, the “Percent Effect” value is on record as -0.7911%.

Turning to `CN1CC[C@]2(CN(S(C)(=O)=O)C[C@H]2c2ccccc2)C1=O`, the “Percent Effect” value was determined as 102.2%.

With `CCn1c(C)nnc1CN(C)C1CCN(CCn2cccn2)C1` (stereo not given), the “Percent Effect” value is reported as 0.3298%.

Consider `O=C(NCCc1ccn(-c2ccccc2)n1)N1CCCC(O)C1` (stereo not given), for which the “Percent Effect” value is given as 108.2%.

Take `O=C(CSc1nncs1)N1CCN(Cc2ccc(Cl)s2)CC1`: the “Percent Effect” value came to -21%.

For the compound `Cc1csc(CNC(=O)CCCc2cccs2)n1`, the “Percent Effect” value is 21.24%.

For `Cc1sc2nc(CCN)nc(N3CC(N4CCCCC4)C3)c2c1C`, the “Percent Effect” value is given as 3.569%.

Consider `CCN(CC)CCNC(=O)c1cnc(C(C)(C)C)s1`, for which the “Percent Effect” value was found to be -7.701%.

In the case of `Fc1ccc(CCN2CCC(c3nnc(-c4cccnc4)o3)CC2)cc1`, the “Percent Effect” value came out at -17.22%.

Regarding `COc1ccccc1Nc1nc2c(s1)C(=O)CN(C(=O)CC(C)C)C2`, the “Percent Effect” value turned out to be 106.8%.

In the case of `Cn1c(CN2CCCCCC2)cc(=O)c(O)c1CN1CCCC1`, the “Percent Effect” value is listed as 177.4%.

For `CC(C)(C)c1nnc(CN2CCCC2c2noc(C3CC3)n2)o1` (stereo not given), the “Percent Effect” value is recorded as 9.354%.

In the case of `CSC1=Nc2c(cnn2-c2ccccc2)C2=NCCCN12`, the “Percent Effect” value is listed as 110.4%.

With `Cc1ccc(N2CCCN(C(=O)C(C(C)C)n3cncn3)CC2)nn1` (stereo not given), the “Percent Effect” value is reported as 1.391%.

Take `CNC(=O)c1cccc(CCNc2ccccn2)c1`: the “Percent Effect” value is given as -20.45%.

Turning to `COc1ccccc1CC(NC(=O)N1CCC[C@@H]1CO)C(C)C` (stereo not given in full), the “Percent Effect” value is given as -5.452%.

Consider `O=C(NCC1COCc2c(-c3ccncc3)nnn2C1)[C@H]1CCCO1.O=C(O)C(F)(F)F` (stereo not given in full), for which the “Percent Effect” value is listed as 13.14%.

As to `Cc1cc(C)c2nc(CN3C[C@H](CCO)[C@@H](N)C3)cc(O)c2c1`, the “Percent Effect” value was found to be -3.113%.

Turning to `Cc1cnn(CCNCCCOc2ccccc2)c1`, the “Percent Effect” value is given as 2.655%.

Regarding `Cc1noc(C)c1CNC(C)c1ccc(S(=O)(=O)N(C)C)cc1` (stereo not given), the “Percent Effect” value is -12.9%.

`Cc1cnn(CCNCc2ccc(F)cc2Cl)c1`: the “Percent Effect” value is listed as -9.942%.

For `CCOCCC(=O)N1C[C@H]2CC[C@@H]1CN(c1ncccn1)C2`, the “Percent Effect” value is recorded as 22.34%.

Take `CN(C)[C@H]1CCN(c2ccnc(C(=O)NCc3ccco3)c2)C1`: the “Percent Effect” value was -12.58%.

As to `Cc1ccc(CNC(=O)CN(CCC(N)=O)c2ccc(F)cc2)cc1`, the “Percent Effect” value is given as 105.8%.

In the case of `c1coc(-c2nc(CNC3CCCNC3)no2)c1` (stereo not given), the “Percent Effect” value worked out at 116.1%.

Regarding `CCC(C)NC(=O)c1ccc(CNC(=O)CCC(C)C)cc1` (stereo not given), the “Percent Effect” value is on record as 19.34%.

In the case of `COC(=O)C(C)N(Cc1cc(=O)n(C)c(=O)n1C)C1CC1` (stereo not given), the “Percent Effect” value is 5.049%.

With `CC(=O)N1CCN(C)CC(COCc2ccccc2)C1` (stereo not given), the “Percent Effect” value was -1.846%.

For `CN(C)CC1(O)CCN(S(=O)(=O)c2ccc(Cl)cc2)C1` (stereo not given), the “Percent Effect” value was found to be 106.4%.
